Source: PubChem BioAssay
Values without a mark were called inactive. How the calls were made is not given here.

The compounds below were run against Pantothenate synthetase (Mycobacterium tuberculosis (strain ATCC 25618 / H37Rv)) (UniProt P9WIL5) (assay: Coupled enzyme confirmation of inhibitors against recombinant Mtb PanC (AID 375;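 further: 0% = full reaction with vehicle and 100% = no enzyme background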)). Details: coupled enzyme assay; at 10 µM, stronger effect = higher value.
Sequence of Pantothenate synthetase (Mycobacterium tuberculosis (strain ATCC 25618 / H37Rv)) (P9WIL5 whole entry, looked up): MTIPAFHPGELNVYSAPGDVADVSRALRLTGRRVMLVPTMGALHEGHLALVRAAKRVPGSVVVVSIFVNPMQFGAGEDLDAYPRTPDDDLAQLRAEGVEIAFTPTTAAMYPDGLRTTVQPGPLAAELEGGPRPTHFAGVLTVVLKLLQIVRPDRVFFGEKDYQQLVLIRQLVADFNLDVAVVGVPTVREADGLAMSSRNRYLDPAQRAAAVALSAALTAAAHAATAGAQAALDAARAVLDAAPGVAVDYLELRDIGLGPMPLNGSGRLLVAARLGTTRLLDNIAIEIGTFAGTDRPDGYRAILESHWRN

SMILES | inhibition [%]
CCn1c(SCc2cc(=O)[nH]c3ccccc23)nc2c1c(=O)n(C)c(=O)n2C | 5
CC(C)NC(=O)NC(=O)COc1cccc2c1OC(C)(C)C2 | 0
C=CCc1c(C)nc(SC)nc1Nc1ccc(C(=O)O)cc1 | 6
Cc1c(C(=O)O)c(-c2ccccc2)nn1-c1ccccc1 | 2
COC(=O)c1ccc(NC(=O)C2CC(=O)N(c3cc(C)ccc3C)C2)cc1 (stereo not given) | 5
CC(C)CNS(=O)(=O)c1ccc(CCC(=O)N2CCOCC2)cc1 | 0
c1ccc(-c2oc3ncnc(NCCN4CCOCC4)c3c2-c2ccccc2)cc1 | 4
CCOC(=O)N1CCN(C(=O)CSc2cc(C)nc3c(-c4ccccc4OC)c(C)nn23)CC1 | 0
CC(=O)Nc1ccc(OCC(O)CN2CCN(c3cccc(Cl)c3)CC2)cc1 (stereo not given) | 3
CC(CCc1ccccc1)NCC(O)c1ccc(O)c(C(N)=O)c1 (stereo not given) | 2
COc1ccc(N2CCN(c3oc(COc4ccccc4)nc3C#N)CC2)cc1 | 0
CC(=O)c1c(C)[nH]c(C(=O)Nc2c(C)n(C)n(-c3ccccc3)c2=O)c1C | 7
CC(C)Cn1c(CN2CCCCC2C)nc2c1c(=O)n(C)c(=O)n2C (stereo not given) | 0
C[C@]12C=CC(=O)C=C1CC[C@H]1[C@@H]3C[C@@H](O)[C@](O)(C(=O)CO)[C@@]3(C)C[C@H](O)[C@@]12F | 0
COC(=O)c1ccc2c(=O)n(NC(C)=O)c(=S)[nH]c2c1 | 0
COc1ccc(-c2noc(CCN3C(=O)c4ccccc4C3=O)n2)cc1OC | 7
O=C(Nc1ccccc1C(=O)NCCCn1ccnc1)c1ccccc1 | 3
COc1ccc(C2/C(=C(/O)c3ccc(OC(C)C)cc3)C(=O)C(=O)N2CCCN2CCOCC2)cc1 (stereo not given) | 0
CCCS(=O)(=O)N1CCN(C(=O)c2cccs2)CC1 | 0
CC(=O)c1c(C)oc2ccc(NS(=O)(=O)c3ccc(O)c(C(=O)O)c3)cc12 | 4

SMILES | inhibition [%]
Cc1csc(NC(=O)c2ccoc2C)n1 | 0
CC(=O)OCC1OC(c2ccccc2)C(OC(C)=O)C(OC(C)=O)C1OC(C)=O (stereo not given) | 0
Fc1ccc(-c2cnc[nH]2)cc1 | 0
N#Cc1nc(-c2cccs2)oc1NCc1ccc(Cl)cc1 | 0
O=C(c1ccncc1)N1CCN(C(=O)c2cccs2)CC1 | 6
O=C(NCC1CCCO1)c1ccccc1-c1nc(-c2ccc(Cl)cc2)no1 (stereo not given) | 1
COc1ccc(C2C(C(C)=O)=C(C)N=c3s/c(=C/c4ccc5c(c4)OCO5)c(=O)n32)cc1 (stereo not given) | 0
Cc1nc(NC(=O)C23CCC(C)(C(=O)O2)C3(C)C)sc1C (stereo not given) | 0
CCCS(=O)(=O)C(=C1Nc2ccccc2N1)S(=O)(=O)CCC | 1
CCOC(=O)CSC1=C(C#N)C(=O)NC2(CCCCC2)S1 | 3
CCOc1ccc(NC(=O)c2ccncc2)cc1 | 0
O=C(Cn1c(SCC(=O)N2CCCc3ccccc32)nc2ccccc21)N1CCCC1 | 0
Cc1ccccc1CN1CCN(CC(=O)NCc2ccco2)C1=O | 0
Cc1nnc2ccc(N3CCC4(CC3)OCCO4)nn12 | 0
Cn1c(=O)c2c(nc(NCCc3ccccc3)n2CC(=O)NCCc2ccccc2)n(C)c1=O | 0
COc1nc(C)ccc1-c1noc(-c2ccncc2)n1 | 2
CCOC(=O)N1CCC(NC(=O)c2ccc(CS(=O)(=O)c3c(Cl)cccc3Cl)o2)CC1 | 0
O=C(CSc1nc(-c2ccccc2)cs1)NCc1ccco1 | 0
CCCn1c2c(c(O)c(C(=O)NC)c1=O)CCCC2 | 5
OCCN1CCN(CCCN2c3ccccc3Sc3ccc(C(F)(F)F)cc32)CC1 | 2
